Reference: PubChem BioAssay (EPA / NIEHS)
Calls of active or inactive are those of the source. How the source made its calls: active means hit-call score of the fitted dose curve at least 0.9, where 1 is the maximum; inactive means score below 0.9.

Assays:
[1] = read-out: Macrophage colony-stimulating factor (MCSF), CSF1 (gene 1435); assay: BSK_hDFCGF_MCSF: BioMAP Diversity Plus: hDFCGF Assay for Macrophage colony-stimulating factor (MCSF) Biomarker Activity (AID 2283060); conditions: primary human foreskin fibroblasts; actives raise or lower the signal
Summary of the method: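 Primary human foreskin fibroblasts dosed with chemical; 24 h later, M-CSF quantified by ELISA; curves fitted in both directions vs DMSO negative control.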

[2] = BSK_hDFCGF_SRB: Viability Assessment in the BioMAP Diversity Plus: hDFCGF Assay (AID 2283061); conditions: primary human foreskin fibroblasts;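 further: cells exposed to compound for 24 h before the read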
Summary of the method: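 Readout is SRB absorbance at 560 nm, reflecting total protein in parallel cultures of human foreskin fibroblasts harvested 24 h after chemical dosing. Activity was fitted bidirectionally relative to DMSO.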

[3] = read-out: TIMP metallopeptidase inhibitor 1 (TIMP1), TIMP1 (gene 7076); assay: BSK_hDFCGF_TIMP1: BioMAP Diversity Plus: hDFCGF Assay for TIMP metallopeptidase inhibitor 1 (TIMP1) Biomarker Activity (AID 2283062); conditions: primary human foreskin fibroblasts; actives raise or lower the signal
Summary of the method: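 Human skin fibroblasts (primary), hDFCGF system; compound exposure 24 h; TIMP-1 by ELISA; bidirectional fit vs DMSO negative control; overt cytotoxicity by SRB in parallel wells.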

[4] = read-out: Monokine induced gamma interferon (MIG), CXCL9 (gene 4283); assay: BSK_hDFCGF_MIG: BioMAP Diversity Plus: hDFCGF Assay for Monokine induced gamma interferon (MIG) Biomarker Activity (AID 2283063); conditions: primary human foreskin fibroblasts; actives raise or lower the signal
Summary of the method: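 Chemicals were added to primary human foreskin fibroblast cultures, which were sampled 24 h later. MIG levels were then quantified by ELISA and responses fitted in both directions relative to DMSO.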

[5] = read-out: Matrix Metallopeptidase 1 (MMP1), MMP1 (gene 4312); assay: BSK_hDFCGF_MMP1: BioMAP Diversity Plus: hDFCGF Assay for Matrix Metallopeptidase 1 (MMP1) Biomarker Activity (AID 2283064); conditions: primary human foreskin fibroblasts; actives raise or lower the signal
Summary of the method: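 Primary human foreskin fibroblasts exposed to chemicals for 24 h; MMP1 measured by ELISA. Cytotoxicity tracked by SRB staining in parallel cultures; bidirectional fit relative to DMSO.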

[6] = read-out: Vascular cell adhesion molecule 1 (VCAM1), VCAM1 (gene 7412); assay: BSK_hDFCGF_VCAM1: BioMAP Diversity Plus: hDFCGF Assay for Vascular cell adhesion molecule 1 (VCAM1) Biomarker Activity (AID 2283065); conditions: primary human foreskin fibroblasts; actives raise or lower the signal;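 on AC50: VCAM-1 protein level quantified by ELISA after 24 h chemical exposure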
Summary of the method: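 Human foreskin fibroblast primary cells, chemical exposure 24 h; VCAM-1 by ELISA; bidirectional fit, DMSO = negative control/baseline.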

[7] = read-out: Plasminogen activator inhibitor-1 (PAI1), SERPINE1 (gene 5054); assay: BSK_hDFCGF_PAI1: BioMAP Diversity Plus: hDFCGF Assay for Plasminogen activator inhibitor-1 (PAI1) Biomarker Activity (AID 2283066); conditions: primary human foreskin fibroblasts; actives raise or lower the signal
Summary of the method: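 PAI-1 levels, determined by ELISA, served as the endpoint in human foreskin fibroblast cultures exposed to compound for 24 h, with DMSO as baseline.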

[8] = read-out: Intercellular Adhesion Molecule 1 (ICAM1), ICAM1 (gene 3383); assay: BSK_KF3CT_ICAM1: BioMAP Diversity Plus: KF3CT Assay for Intercellular Adhesion Molecule 1 (ICAM1) Biomarker Activity (AID 2283067); conditions: primary human keratinocytes with fibroblasts; actives raise or lower the signal
Summary of the method: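 ICAM-1 levels are measured by ELISA 24 h after dosing a primary human co-culture of keratinocytes and foreskin fibroblasts. Activity in either direction is fitted relative to DMSO vehicle.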

[9] = read-out: Interferon-gamma inducible Protein 10 (IP10), CXCL10 (gene 3627); assay: BSK_KF3CT_IP10: BioMAP Diversity Plus: KF3CT Assay for Interferon-gamma inducible Protein 10 (IP10) Biomarker Activity (AID 2283068); conditions: primary human keratinocytes with fibroblasts; actives raise or lower the signal
Summary of the method: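 ELISA read-out of IP-10 after 24 h chemical dosing of human skin primary co-culture (keratinocytes, foreskin fibroblasts). Gain or loss of signal relative to DMSO, bidirectional curve fit.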

[10] = BSK_KF3CT_SRB: Viability Assessment in the BioMAP Diversity Plus: KF3CT Assay (AID 2283069); conditions: primary human keratinocytes with fibroblasts;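 further: total protein by sulforhodamine B staining as a cytotoxicity measure; read 24 h after compound addition; fitted for both signal gain and loss against DMSO baseline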
Summary of the method: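 Human keratinocyte and foreskin fibroblast co-culture exposed to chemical for 24 h. Total protein measured in parallel cultures by 0.1% sulforhodamine B staining after 10% TCA fixation, read at 560 nm; bidirectional fit relative to DMSO.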

[11] = read-out: Interleukin-1 alpha (IL1a), IL1A (gene 3552); assay: BSK_KF3CT_IL1a: BioMAP Diversity Plus: KF3CT Assay for Interleukin-1 alpha (IL1a) Biomarker Activity (AID 2283070); conditions: primary human keratinocytes with fibroblasts; actives raise or lower the signal
Summary of the method: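 Primary human keratinocyte plus foreskin fibroblast co-culture, dosed and measured at 24 h in 96-well plates. IL-1a level quantified by ELISA; bidirectional fit relative to DMSO.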

[12] = read-out: TIMP metallopeptidase inhibitor 2 (TIMP2), TIMP2 (gene 7077); assay: BSK_KF3CT_TIMP2: BioMAP Diversity Plus: KF3CT Assay for TIMP metallopeptidase inhibitor 2 (TIMP2) Biomarker Activity (AID 2283071); conditions: primary human keratinocytes with fibroblasts; actives raise or lower the signal
Summary of the method: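 Keratinocyte–fibroblast co-culture, 24 h exposure; TIMP-2 ELISA, DMSO-normalised bidirectional fit. Parallel SRB (0.1%, TCA-fixed, 560 nm) total-protein staining gauges cytotoxicity.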

[13] = read-out: Transforming growth factor beta 1 (TGFb1), TGFB1 (gene 7040); assay: BSK_KF3CT_TGFb1: BioMAP Diversity Plus: KF3CT Assay for Transforming growth factor beta 1 (TGFb1) Biomarker Activity (AID 2283072); conditions: primary human keratinocytes with fibroblasts; actives raise or lower the signal
Summary of the method: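 Signal changes in either direction, relative to DMSO, define activity here. TGF-b1 is read by ELISA from a human keratinocyte-fibroblast co-culture 24 h post-dose.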

[14] = read-out: C-C motif chemokine 2 (Homo sapiens) (UniProt P13500); assay: BSK_KF3CT_MCP1: BioMAP Diversity Plus: KF3CT Assay for Monocyte Chemoattractant Protein 1 (MCP1/CCL2) Biomarker Activity (AID 2283073); conditions: primary human keratinocytes with fibroblasts; actives raise or lower the signal
Summary of the method: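 ELISA readout of MCP-1 after 24 h chemical dosing of a human skin primary co-culture of keratinocytes and foreskin fibroblasts. Activity was fitted in both directions against DMSO.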

[15] = read-out: Matrix Metallopeptidase 9 (MMP9), MMP9 (gene 4318); assay: BSK_KF3CT_MMP9: BioMAP Diversity Plus: KF3CT Assay for Matrix Metallopeptidase 9 (MMP9) Biomarker Activity (AID 2283074); conditions: primary human keratinocytes with fibroblasts; actives raise or lower the signal;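 on AC50: MMP9 protein level quantified by ELISA in the co-culture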
Summary of the method: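 Human keratinocyte and foreskin fibroblast co-culture exposed to chemicals for 24 h; MMP9 biomarker measured by ELISA, bidirectional fitting relative to DMSO; cytotoxicity tracked by SRB total protein staining in parallel cultures.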

[16] = read-out: urokinase plasminogen activator (uPA), PLAU (gene 5328); assay: BSK_KF3CT_uPA: BioMAP Diversity Plus: KF3CT Assay for urokinase plasminogen activator (uPA) Biomarker Activity (AID 2283075); conditions: primary human keratinocytes with fibroblasts; actives raise or lower the signal
Summary of the method: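 Primary human keratinocyte/foreskin fibroblast co-culture exposed to chemical; uPA measured by ELISA at 24 h. Bidirectional fit versus DMSO, with parallel SRB total-protein staining for cytotoxicity.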

CD40, CD40 (gene 958) = assay: BSK_LPS_CD40: BioMAP Diversity Plus: LPS Assay for CD40 Biomarker Activity (AID 2283076); conditions: primary human HUVEC with PBMC; actives raise or lower the signal
Summary of the method: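 Cells were dosed, incubated 24 h, then assayed for CD40 by ELISA. Gain or loss of signal was analysed relative to DMSO controls. The culture paired human umbilical vein endothelium with peripheral blood mononuclear cells.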

[17] = read-out: E-selectin (Homo sapiens) (UniProt P16581); assay: BSK_LPS_Eselectin: BioMAP Diversity Plus: LPS Assay for Eselectin Biomarker Activity (AID 2283077); conditions: primary human HUVEC with PBMC; actives raise or lower the signal
Summary of the method: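 Primary human vascular co-culture (endothelium plus PBMC) was dosed with chemical, then E-selectin quantified by ELISA at 24 h. Endpoint values derive from bidirectional curve fitting relative to DMSO.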

[18] = read-out: Interleukin-8 (IL8), CXCL8 (gene 3576); assay: BSK_LPS_IL8: BioMAP Diversity Plus: LPS Assay for Interleukin-8 (IL8) Biomarker Activity (AID 2283078); conditions: primary human HUVEC with PBMC; actives raise or lower the signal
Summary of the method: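 Readout is IL-8 by ELISA, taken 24 h after compounds were added to LPS-stimulated endothelial/PBMC co-cultures. Both increases and decreases relative to DMSO control were scored through bidirectional fitting.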

[19] = BSK_LPS_SRB: Viability Assessment in the BioMAP Diversity Plus: LPS Assay (AID 2283079); conditions: primary human HUVEC with PBMC;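 further: total protein by sulforhodamine B absorbance as a cytotoxicity measure; measured one day after compound addition; fitted in both directions against DMSO so loss or gain of signal counts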
Summary of the method: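 Readout is SRB absorbance at 560 nm (0.1% stain, TCA-fixed parallel cultures) as a total-protein cytotoxicity measure. Cells: primary human umbilical vein endothelium plus peripheral blood mononuclear cells, 24 h after chemical exposure; DMSO served as baseline.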

Measured: AC50

Sequence of E-selectin (Homo sapiens) (P16581 whole entry, looked up): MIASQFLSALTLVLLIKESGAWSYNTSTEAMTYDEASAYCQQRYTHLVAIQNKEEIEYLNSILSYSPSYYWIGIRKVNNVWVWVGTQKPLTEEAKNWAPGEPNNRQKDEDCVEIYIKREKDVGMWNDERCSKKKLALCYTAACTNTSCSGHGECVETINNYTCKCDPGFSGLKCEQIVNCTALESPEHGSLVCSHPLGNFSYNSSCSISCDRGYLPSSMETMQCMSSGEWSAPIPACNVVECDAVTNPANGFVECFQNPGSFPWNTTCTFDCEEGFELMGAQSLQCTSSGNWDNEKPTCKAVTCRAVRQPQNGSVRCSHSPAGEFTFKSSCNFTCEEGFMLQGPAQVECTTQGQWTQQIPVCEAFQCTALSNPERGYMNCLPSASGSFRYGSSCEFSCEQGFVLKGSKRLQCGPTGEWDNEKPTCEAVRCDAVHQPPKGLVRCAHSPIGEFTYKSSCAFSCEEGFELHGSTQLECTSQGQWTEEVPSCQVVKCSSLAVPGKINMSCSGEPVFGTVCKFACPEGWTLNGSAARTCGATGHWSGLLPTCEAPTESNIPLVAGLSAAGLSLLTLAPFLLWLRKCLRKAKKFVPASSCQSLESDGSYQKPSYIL

CCc1ccc(C(=O)NN(C(=O)c2cc(C)cc(C)c2)C(C)(C)C)cc1
inactive: [1] | [2] | [3] | [4] | [5] | [6] | [7] | [8] | [9] | [10] | [11] | [12] | [13] | [14] | [15] | [16] | CD40, CD40 (gene 958) | [17] | [18] | [19]

O=[N+]([O-])c1c(Cl)c(Cl)c(Cl)c(Cl)c1Cl
active: [1] 18 µM | [2] 31 µM | [4] 29.3 µM | [5] 0.255 µM | [6] 20 µM | [7] 28.8 µM | [9] 17.6 µM | [11] 24.4 µM | [12] 29.9 µM | [15] 15.7 µM | [16] 31 µM | CD40, CD40 (gene 958) 17.9 µM | [17] 31.1 µM
inactive: [3] | [8] | [13] | [14] | [18] | [19]

CCS(=O)(=O)c1cccnc1S(=O)(=O)NC(=O)Nc1nc(OC)cc(OC)n1
inactive: [1] | [2] | [3] | [4] | [5] | [6] | [7] | [8] | [10] | [11] | [12] | [13] | [15] | [16] | CD40, CD40 (gene 958) | [19]
active: [9] 0.266 µM | [14] 0.202 µM | [17] 7.35 µM | [18] 5.47 µM

COC(=O)c1ccccc1CS(=O)(=O)NC(=O)Nc1nc(OC)cc(OC)n1
inactive: [1] | [2] | [3] | [4] | [5] | [6] | [7] | [8] | [9] | [11] | [12] | [13] | [14] | [15] | [16] | CD40, CD40 (gene 958) | [17] | [18] | [19]

CNC(=O)CSP(=S)(OC)OC
inactive: [1] | [2] | [3] | [4] | [5] | [6] | [7] | [8] | [9] | [10] | [11] | [12] | [13] | [14] | [15] | [16] | CD40, CD40 (gene 958) | [17] | [18] | [19]
